Sm TGR inh = qHTS Assay for the Inhibitors of Schistosoma Mansoni Peroxiredoxins. Schistosoma mansoni thioredoxin glutathione reductase (TGR), Q962Y6. purified TGR, DTNB reduction, TNB absorbance 405 nm. Potency, µM (series often up to 114 µM), for inactives: at the top dose activity change, negative = inhibition, hits mostly inhibitors. 360,000 tested, 3% active; further: potency means the concentration at half of the fitted maximal effect; on the % scale 0 is the no-effect control and ±100 the full control effect; nearly all actives have a fitted effect of over 60% in size
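TGR 20 nM + NADPH 100 uM (dispensed conc.), cpd preinc 15 min RT; start with NADPH (500 uM addition) then DTNB (15 mM addition). Kinetic TNB absorbance, 405 nm filter. Four-parameter Hill fit across titration.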
TbPYK inhibitor = qHTS of Trypanosoma Brucei Inhibitors | TbPYK enzyme, Kinase-Glo Plus ATP luminescence, 45 min | 410,000 tested, 0.12% active | AID 624173, 2012 | pyruvate kinase (Trypanosoma brucei), Q57TT1 | Potency, µM (titrated, usually from 76.8 µM), for the others: at the top dose activity, negative = inhibition, hits mostly inhibitors; further: potency means the concentration at half of the fitted maximal effect; on the % scale 0 is the no-effect control and ±100 the full control effect; nearly all actives have a fitted effect of over 50% in size
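Luminescence from Kinase-Glo Plus, added after a 45-minute room-temperature reaction, served as the end-point read-out. The enzyme and substrate were preincubated with compound before ADP (130 uM final) initiated turnover. Concentration-effect curves came from normalized qHTS data.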
Cycloheximide cs = Cycloheximide Counterscreen for Small Molecule Inhibitors of Shiga Toxin; cell reporter, cycloheximide protein synthesis inhibition counterscreen; max response, %; 300,000 tested, 12% active; AID 2314, 2010; in the data active means max response mostly above about 13%, no sharp cut-off; inactive means mostly below about 14%; further: read at 38.3 µM for the half of the compounds with a filed dose; 0% is about no effect
Giardia FBPA inh = qHTS Assay for Inhibitors of Fructose-1,6-bisphosphate Aldolase from Giardia Lamblia; A8B2U2; purified Giardia FBPA; Potency, µM (titrated, usually from 59.6 µM), inactives show top-dose activity, negative = inhibition, actives largely listed as inhibitors; 290,000 tested, 0.71% active; further: potency means the concentration at half of the fitted maximal effect; on the % scale 0 is the no-effect control and ±100 the full control effect; nearly all actives have a fitted effect of over 55% in size
Target sequence (A8B2U2 whole entry, looked up): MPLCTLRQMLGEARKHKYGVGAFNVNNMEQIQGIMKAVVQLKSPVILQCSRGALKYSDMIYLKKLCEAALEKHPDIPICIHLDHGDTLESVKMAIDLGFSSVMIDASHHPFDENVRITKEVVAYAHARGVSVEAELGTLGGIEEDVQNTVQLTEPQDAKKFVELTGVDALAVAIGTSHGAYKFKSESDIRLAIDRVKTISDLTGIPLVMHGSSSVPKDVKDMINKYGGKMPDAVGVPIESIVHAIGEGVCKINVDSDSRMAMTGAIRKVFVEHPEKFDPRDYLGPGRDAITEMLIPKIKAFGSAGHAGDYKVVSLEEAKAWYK
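Giardia FBPA (40 nM reagent) was preincubated 10 min at RT with compound (up to 57.5 uM final), then substrate plus GAPDH/TPI/NAD/arsenate coupling system with diaphorase/resazurin was added; resorufin fluorescence (525/598 nm) was read after 20 min.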
Shiga toxin inh = A qHTS for Small Molecule Inhibitors of Shiga Toxin | Vero cells, Shiga toxin protein synthesis inhibition reporter | AID 2315, 2010 | inhibition, % at 38.7 µM | 290,000 tested, 9.2% active; in the data active means inhibition mostly above about 28%, no sharp cut-off; inactive means mostly below about 43%; further: 0% is about no effect
LmPK inhibitor = qHTS Assay for Inhibitors of Leishmania Mexicana Pyruvate Kinase (LmPK) | Q27686 | Potency, µM (highest dose often 57.5 µM), for the others: at the highest dose activity change, negative = inhibition, most hits filed as inhibitors | 290,000 tested, 0.37% active | purified LmPK, Kinase-Glo ATP luminescence, 1 h | AID 1721, 2009; further: potency means the concentration at half of the fitted maximal effect; on the % scale 0 is the no-effect control and ±100 the full control effect
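Screened at intermediate enzyme activity to detect both inhibitors and activators: LmPK at 0.1 nM, with a 0.5 nM enzyme column as activation reference. PEP 0.5 mM, ADP 0.1 mM; ATP detected by luminescence after 1 h.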
Active calls of the source: *; u = inconclusive; x = not tested or not shown; + = active, no number; [ ] = remark or other dose. Only a selection was taken, and hits are over-represented in it overall. Unless noted, the call rests on the fitted dose curve; in most records, active means well fitted curve in the direction sought with a large enough effect; inconclusive means small, poorly fitted or top-dose-only effect, or another doubt; inactive means no such curve, though single readings can be large; an effect the other way counts as inactive or inconclusive.

SMILES | Sm TGR inh | TbPYK inhibitor | Cycloheximide cs | Giardia FBPA inh | Shiga toxin inh | LmPK inhibitor
Cc1ccsc1/C=N/Nc1nc2ccccc2[nH]1 | -11% | -22% | 43* | 2% | + | 14µM*
CCc1ccccc1N(C)C(=O)c1nn(C)c2c1CSc1ccccc1-2 | -8% | -21% | x | x | x | x
NC(=O)CSc1ncc(-c2ccccc2)[nH]1 | 0% | -7% | 14* | -1% | 79* | -2%
CN(Cc1ccccc1)C(=O)c1ccc2c(c1)OCO2 | -21% | 7% | 15* | -2% | 16 | 0%
COc1cccc(-c2nnc(N(C)C(=O)C3CCOC3)s2)c1 (stereo not drawn) | -13% | -4% | 29* | -2% | 58* | 2%
CCC(CO)NC(=O)C1C=C2c3cccc4[nH]cc(c34)CC2N(C)C1 (stereo not drawn) | -20% | 8% | -2 | -30% | 10 | -1%
Cc1ccc(S(=O)(=O)NNC(=O)c2cccs2)c(C)c1 | u | 15% | -4 | 2% | -9 | 2%
O=C(c1ccccc1)N1c2nc(-c3ccco3)nn2C2(CCCCC2)[C@@H]2CCCC[C@@H]21 | u | 2% | x | x | x | x
OC[C@H]1O[C@@H](c2nc(-c3ccc4c(c3)CCO4)no2)[C@H](O)[C@@H](O)[C@H]1O | x | 4% | x | x | x | x
O=C(N/N=C/c1cc([N+](=O)[O-])ccc1Cl)c1cnccn1 | 15% | 2% | -2 | -16% | -10 | 8%
C[C@H](NS(=O)(=O)c1ccc(Cl)cc1)C(=O)OCC(=O)NC(=O)Nc1ccc2c(c1)OCCO2 | 1% | -8% | 101* | -7% | 127* | -4%
O=C(O)c1ccc(C(=O)c2cc([N+](=O)[O-])cc([N+](=O)[O-])c2)cc1 | x | 15% | x | x | x | x
CC(C)N1C/C(=C/c2ccsc2)C(=O)/C(=C/c2ccsc2)C1 | -34% | -10% | 15* | -30% | -7 | 4%
O=C1NC(c2ccccc2)(C(F)(F)F)SC2=CCCCCN12 (stereo not drawn) | 25µM* | -5% | -1 | -8% | 7 | -2%
COc1ccc(-n2c(C)cc(C(=O)CCl)c2C)cc1 | 4µM* | -2% | 11 | 1% | -6 | -7%
Cc1ccnc(SCC(=O)c2ccc(Br)cc2)c1C#N | -25% | -21% | 84* | 3% | 96* | 2%
Cc1ccc(OCCn2nc3ccccc3n2)c(C)c1 | -1% | 4% | 32* | -9% | 38* | 0%
[O-]c1c[n+](-c2ccc(-[n+]3cc([O-])on3)cc2)no1 | x | -4% | 21* | u | 40 | -3%
Cc1ccc(N=Cc2sc(O)c3ccccc23)cc1 | -5% | 3% | 33* | -13% | 80* | -13%
O=C1N=C(N2CCCCC2)S/C1=C\c1ccncc1 | -2% | -1% | -2 | -3% | -11 | -6%
S=C(c1ccc(-c2cccc(Cl)c2)o1)N1CCOCC1 | -11% | -29% | 43* | -6% | 188* | 7%
Cc1cc(C)cc(NC(=O)C2CCC(CNS(=O)(=O)c3ccc4c(c3)C(C)(C)C(=O)N4C)CC2)c1 (stereo not drawn) | -5% | 1% | x | x | x | x
Cc1c(C(=O)N2c3ccccc3CC2C)oc2ccccc12 (stereo not drawn) | 3% | 5% | 42* | x | 166* | -1%
CCN=C1NN=C(c2cc(C)n(Cc3ccco3)c2C)CS1 | -16% | 10% | 87* | 0% | 138* | -15%
OCCNCc1ccc(OCc2ccc(Cl)cc2Cl)cc1 | x | -7% | 25* | 1% | 35 | -2%
SMILES | Sm TGR inh | TbPYK inhibitor | Cycloheximide cs | Giardia FBPA inh | Shiga toxin inh | LmPK inhibitor
COc1ccc(-n2c(SCC(=O)c3ccc(Cl)cc3)nc3c([nH]c4ccccc43)c2=O)cc1 | 7% | -8% | x | x | x | x
COc1ccc(-c2noc(C3CCCN(C(=O)c4cccs4)C3)n2)cc1 (stereo not drawn) | 8% | -21% | 18 | 2% | 55 | 5%
CCOc1cccc(NC(=O)c2cccc(F)c2)c1 | x | 2% | 20* | 0% | 102* | -9%
S=C(Nc1ccccc1)Nc1ccccc1Br | 45µM* | 6% | 3 | -2% | 23 | 7%
COc1ccc(-c2cc(C(=O)N3CCCCCC3)c3ccccc3n2)cc1 | 5% | 4% | x | x | x | x
COc1ccc(OCCCC(=O)Nc2cccc([N+](=O)[O-])c2C)cc1 | 8% | 7% | 1 | 0% | -15 | 5%
COc1cc(C2C(=O)N(C3CCCCC3)CC(=O)N2CCC2=CCCCC2)ccc1OC(C)C (stereo not drawn) | -10% | u | x | x | x | x
Cc1ccc(O)c(NC(=O)c2cccc(NC(=O)c3ccco3)c2)c1 | -12% | -11% | 30* | 7% | 58* | -1%
COc1ccc(-c2[nH]c(-c3ccc4c(c3)OCO4)nc2-c2ccccc2)cc1 | 7% | 3% | 6 | -6% | -13 | 2%
CC(=O)c1cccc(NC(=O)CCCN2C(=O)COc3ccc(C)cc32)c1 | u | 5% | x | x | x | x
CC(C)C1COc2cc3oc(=O)ccc3cc2O1 (stereo not drawn) | x | x | x | 2% | x | x
CC1=NN(c2ccccc2)C(=O)C1N=Nc1ccc(N)cc1 (stereo not drawn) | -17% | -16% | 55* | u | 80* | -15%
O=S1(=O)C2CC3C=CC2(CN1Cc1ccccc1)O3 (stereo not drawn) | x | x | 4 | 10% | 9 | x
COc1ccc(C(=O)/C=C/c2cc(OC)c(O)c(OC)c2)c(F)c1 | 50µM* | -7% | 6 | u | 9 | 0%
O=C(CN1C(=O)C2C3C=CC(C3)C2C1=O)NCCc1ccccc1 (stereo not drawn) | 2% | u | 15* | 8% | 10 | 2%
CCOc1ccc(C2=NNC(c3cccs3)=Nc3ccc(OC)cc32)cc1 | -3% | 4% | 35* | -5% | 85* | -2%
O=C(NCc1ccccc1Cl)C(=O)NCC(c1ccco1)S(=O)(=O)c1cccs1 (stereo not drawn) | 32µM* | 1% | x | x | x | x
O=C(OCc1nc2ccccc2s1)[C@@H]1CCCN1S(=O)(=O)c1ccccc1F | -13% | x | 26* | 1% | 49 | 2%
CCN1C(=O)C(C(=O)Nc2ccc(OC)cc2)C2CC1(C)Oc1ccccc12 (stereo not drawn) | 3% | -2% | 14 | -21% | 46* | 6%
COc1ccc(CCN2CC(C(=O)N(C)Cc3ccccc3OC)CCC2=O)cc1 (stereo not drawn) | 1% | 3% | 7 | u | -14 | -1%
CC1C(=O)N(S(=O)(=O)c2ccc([N+](=O)[O-])cc2)[C@H]1c1ccc2ccccc2c1 (stereo partly drawn) | x | x | 9 | 10% | 23 | x
c1coc(-c2nnc(NC3=NCCC3)o2)c1 | -1% | 1% | 29* | 1% | 66* | -16%
O=S(=O)(c1ccc(Br)cc1)c1nc(-c2ccco2)oc1NCC1CCCO1 (stereo not drawn) | 20µM* | 4% | 3 | -6% | 16 | 5%
COc1ccc(/C=N/Nc2cc(C)nc(N)n2)cc1 | -13% | 0% | 32* | -14% | 67* | 4%
Cc1ccc(C(=O)CC(SCC(=O)O)c2ccc([N+](=O)[O-])cc2)cc1 (stereo not drawn) | 1% | -1% | 8 | -7% | 18 | 8%
Cc1c(C)n(Cc2ccccc2)c2ccc(C(=O)NCC(C)c3ccccc3)cc12 (stereo not drawn) | 3% | 0%[15.4 µM] | x | x | x | x
CCCN1CCC(=O)N([C@H](COc2ccccc2)c2ccccc2)CC1 | -21% | 0% | 7 | 8% | 28 | -3%

High-throughput results (PubChem BioAssay)
